Read-outs that look alike come from different tables or passages of the source.
Legend:
[1] = tested on: PRKAA2; details: read-out: apparent Kd, n = 1
[2] = tested on: PRKD2; details: read-out: apparent Kd, n = 1
[3] = compound concentrations:100 nM and 1000 nM (sheet 'Lestaurtinib' of Supplementary Table 1),run:Lestaurtinib_02496_R2,Plate:MR013
[4] = compound concentrations:100 nM and 1000 nM (sheet 'Lestaurtinib' of Supplementary Table 1),run:Lestaurtinib_02496_R3,Plate:MR013
[5] = compound concentrations:100 nM and 1000 nM (sheet 'Lestaurtinib' of Supplementary Table 1),run:Lestaurtinib_02572_R1,Plate:MR015
[6] = compound concentrations:100 nM and 1000 nM (sheet 'Lestaurtinib' of Supplementary Table 1),run:Lestaurtinib_02572_R2,Plate:MR015
[7] = compound concentrations:100 nM and 1000 nM (sheet 'Lestaurtinib' of Supplementary Table 1),run:Lestaurtinib_02572_R3,Plate:MR015
[8] = compound concentrations:100 nM and 1000 nM (sheet 'Lestaurtinib' of Supplementary Table 1),run:Lestaurtinib_02577_R3,Plate:MR016
[9] = compound concentrations:100 nM and 1000 nM (sheet 'Lestaurtinib' of Supplementary Table 1),run:Lestaurtinib_02584_R1,Plate:MR017
[10] = compound concentrations:100 nM and 1000 nM (sheet 'Lestaurtinib' of Supplementary Table 1),run:Lestaurtinib_02584_R3,Plate:MR017
[11] = compound concentrations:100 nM and 1000 nM (sheet 'Lestaurtinib' of Supplementary Table 1),run:Lestaurtinib_02601_R2,Plate:MR018
[12] = compound concentrations:100 nM and 1000 nM (sheet 'Lestaurtinib' of Supplementary Table 1),run:Lestaurtinib_02624_R1,Plate:MR020
[13] = compound concentrations:100 nM and 1000 nM (sheet 'Lestaurtinib' of Supplementary Table 1),run:Lestaurtinib_02624_R3,Plate:MR020
[14] = compound concentrations:100 nM and 1000 nM (sheet 'Lestaurtinib' of Supplementary Table 1),run:Lestaurtinib_02724_R2,Plate:MR021
[15] = compound concentrations:100 nM and 1000 nM (sheet 'Lestaurtinib' of Supplementary Table 1),run:Lestaurtinib_02724_R3,Plate:MR021

Lestaurtinib
potency estimated from few doses [1, 3]: 598 nM | potency estimated from few doses [1, 4]: 785 nM | potency estimated from few doses [1, 5]: 617 nM | potency estimated from few doses [1, 6]: 1330 nM | potency estimated from few doses [1, 7]: 1400 nM | potency estimated from few doses ([1]; compound concentrations:100 nM and 1000 nM (sheet 'Lestaurtinib' of Supplementary Table 1),run:Lestaurtinib_02577_R2,Plate:MR016): 1210 nM | potency estimated from few doses [1, 8]: 924 nM | potency estimated from few doses [1, 9]: 1410 nM | potency estimated from few doses [1, 10]: 1530 nM | potency estimated from few doses ([1]; compound concentrations:100 nM and 1000 nM (sheet 'Lestaurtinib' of Supplementary Table 1),run:Lestaurtinib_02601_R1,Plate:MR018): 805 nM | potency estimated from few doses [1, 11]: 710 nM | potency estimated from few doses ([1]; compound concentrations:100 nM and 1000 nM (sheet 'Lestaurtinib' of Supplementary Table 1),run:Lestaurtinib_02606_R2,Plate:MR019): 749 nM | potency estimated from few doses ([1]; compound concentrations:100 nM and 1000 nM (sheet 'Lestaurtinib' of Supplementary Table 1),run:Lestaurtinib_02606_R3,Plate:MR019): 736 nM | potency estimated from few doses [1, 12]: 849 nM | potency estimated from few doses ([1]; compound concentrations:100 nM and 1000 nM (sheet 'Lestaurtinib' of Supplementary Table 1),run:Lestaurtinib_02624_R2,Plate:MR020): 711 nM | potency estimated from few doses [1, 13]: 877 nM | potency estimated from few doses [1, 14]: 803 nM | potency estimated from few doses [1, 15]: 946 nM | potency estimated from few doses ([1]; compound concentrations:100 nM and 1000 nM (sheet 'Lestaurtinib' of Supplementary Table 1),run:Lestaurtinib_02748_R1,Plate:MR024): 752 nM | potency estimated from few doses ([1]; compound concentrations:100 nM and 1000 nM (sheet 'Lestaurtinib' of Supplementary Table 1),run:Lestaurtinib_02748_R3,Plate:MR024): 559 nM | potency estimated from few doses ([1]; compound concentrations:100 nM and 1000 nM (sheet 'Lestaurtinib' of Supplementary Table 1),run:Lestaurtinib_02752_R2,Plate:MR025): 851 nM | potency estimated from few doses ([1]; compound concentrations:100 nM and 1000 nM (sheet 'Lestaurtinib' of Supplementary Table 1),run:Lestaurtinib_02752_R3,Plate:MR025): 786 nM | potency estimated from few doses ([1]; compound concentrations:100 nM and 1000 nM (sheet 'Lestaurtinib' of Supplementary Table 1),run:Lestaurtinib_02765_R1,Plate:MR026): 911 nM | potency estimated from few doses ([1]; compound concentrations:100 nM and 1000 nM (sheet 'Lestaurtinib' of Supplementary Table 1),run:Lestaurtinib_02765_R2,Plate:MR026): 741 nM | potency estimated from few doses ([1]; compound concentrations:100 nM and 1000 nM (sheet 'Lestaurtinib' of Supplementary Table 1),run:Lestaurtinib_02766_R1,Plate:MR027): 782 nM | potency estimated from few doses ([1]; compound concentrations:100 nM and 1000 nM (sheet 'Lestaurtinib' of Supplementary Table 1),run:Lestaurtinib_02766_R2,Plate:MR027): 96.4 nM | potency estimated from few doses ([1]; compound concentrations:100 nM and 1000 nM (sheet 'Lestaurtinib' of Supplementary Table 1),run:Lestaurtinib_02766_R3,Plate:MR027): 669 nM | potency estimated from few doses ([1]; compound concentrations:100 nM and 1000 nM (sheet 'Lestaurtinib' of Supplementary Table 1),run:Lestaurtinib_02768_R3,Plate:MR028): 518 nM | potency estimated from few doses ([1]; compound concentrations:100 nM and 1000 nM (sheet 'Lestaurtinib' of Supplementary Table 1),run:Lestaurtinib_02795_R2,Plate:MR022): 783 nM | potency estimated from few doses ([1]; compound concentrations:100 nM and 1000 nM (sheet 'Lestaurtinib' of Supplementary Table 1),run:Lestaurtinib_02795_R3,Plate:MR022): 860 nM | potency estimated from few doses ([1]; compound concentrations:100 nM and 1000 nM (sheet 'Lestaurtinib' of Supplementary Table 1),run:Lestaurtinib_02802_R1,Plate:MR029): 713 nM | potency estimated from few doses ([1]; compound concentrations:100 nM and 1000 nM (sheet 'Lestaurtinib' of Supplementary Table 1),run:Lestaurtinib_02802_R2,Plate:MR029): 472 nM | potency estimated from few doses ([1]; compound concentrations:100 nM and 1000 nM (sheet 'Lestaurtinib' of Supplementary Table 1),run:Lestaurtinib_02802_R3,Plate:MR029): 74.9 nM | potency estimated from few doses ([1]; compound concentrations:100 nM and 1000 nM (sheet 'Lestaurtinib' of Supplementary Table 1),run:Lestaurtinib_02896_R2,Plate:MR030): 1800 nM | potency estimated from few doses ([1]; compound concentrations:100 nM and 1000 nM (sheet 'Lestaurtinib' of Supplementary Table 1),run:Lestaurtinib_02896_R3,Plate:MR030): 761 nM | potency estimated from few doses ([1]; compound concentrations:100 nM and 1000 nM (sheet 'Lestaurtinib' of Supplementary Table 1),run:Lestaurtinib_03172_R1,Plate:MR031): 796 nM | potency estimated from few doses ([1]; compound concentrations:100 nM and 1000 nM (sheet 'Lestaurtinib' of Supplementary Table 1),run:Lestaurtinib_03172_R2,Plate:MR031): 564 nM | potency estimated from few doses ([1]; compound concentrations:100 nM and 1000 nM (sheet 'Lestaurtinib' of Supplementary Table 1),run:Lestaurtinib_03172_R3,Plate:MR031): 696 nM | potency estimated from few doses ([1]; compound concentrations:100 nM and 1000 nM (sheet 'Lestaurtinib' of Supplementary Table 1),run:Lestaurtinib_03252_R1,Plate:MR032): 1210 nM | potency estimated from few doses ([1]; compound concentrations:100 nM and 1000 nM (sheet 'Lestaurtinib' of Supplementary Table 1),run:Lestaurtinib_03252_R2,Plate:MR032): 26.1 nM | potency estimated from few doses ([2]; compound concentrations:100 nM and 1000 nM (sheet 'Lestaurtinib' of Supplementary Table 1),run:Lestaurtinib_02339_R1,Plate:MR001): 41.6 nM | potency estimated from few doses ([2]; compound concentrations:100 nM and 1000 nM (sheet 'Lestaurtinib' of Supplementary Table 1),run:Lestaurtinib_02339_R3,Plate:MR001): 39.3 nM | potency estimated from few doses ([2]; compound concentrations:100 nM and 1000 nM (sheet 'Lestaurtinib' of Supplementary Table 1),run:Lestaurtinib_02364_R3,Plate:MR002): 45.4 nM | potency estimated from few doses ([2]; compound concentrations:100 nM and 1000 nM (sheet 'Lestaurtinib' of Supplementary Table 1),run:Lestaurtinib_02367_R2,Plate:MR003): 43.5 nM | potency estimated from few doses ([2]; compound concentrations:100 nM and 1000 nM (sheet 'Lestaurtinib' of Supplementary Table 1),run:Lestaurtinib_02367_R3,Plate:MR003): 44.3 nM | potency estimated from few doses ([2]; compound concentrations:100 nM and 1000 nM (sheet 'Lestaurtinib' of Supplementary Table 1),run:Lestaurtinib_02381_R1,Plate:MR004): 50.1 nM | potency estimated from few doses ([2]; compound concentrations:100 nM and 1000 nM (sheet 'Lestaurtinib' of Supplementary Table 1),run:Lestaurtinib_02381_R2,Plate:MR004): 54.4 nM | potency estimated from few doses ([2]; compound concentrations:100 nM and 1000 nM (sheet 'Lestaurtinib' of Supplementary Table 1),run:Lestaurtinib_02381_R3,Plate:MR004): 41.5 nM | potency estimated from few doses ([2]; compound concentrations:100 nM and 1000 nM (sheet 'Lestaurtinib' of Supplementary Table 1),run:Lestaurtinib_02407_R2,Plate:MR005): 51.1 nM | potency estimated from few doses ([2]; compound concentrations:100 nM and 1000 nM (sheet 'Lestaurtinib' of Supplementary Table 1),run:Lestaurtinib_02407_R3,Plate:MR005): 45.8 nM | potency estimated from few doses ([2]; compound concentrations:100 nM and 1000 nM (sheet 'Lestaurtinib' of Supplementary Table 1),run:Lestaurtinib_02422_R1,Plate:MR006): 40.9 nM | potency estimated from few doses ([2]; compound concentrations:100 nM and 1000 nM (sheet 'Lestaurtinib' of Supplementary Table 1),run:Lestaurtinib_02422_R2,Plate:MR006): 24 nM | potency estimated from few doses ([2]; compound concentrations:100 nM and 1000 nM (sheet 'Lestaurtinib' of Supplementary Table 1),run:Lestaurtinib_02422_R3,Plate:MR006): 41 nM | potency estimated from few doses ([2]; compound concentrations:100 nM and 1000 nM (sheet 'Lestaurtinib' of Supplementary Table 1),run:Lestaurtinib_02437_R1,Plate:MR007): 45.2 nM | potency estimated from few doses ([2]; compound concentrations:100 nM and 1000 nM (sheet 'Lestaurtinib' of Supplementary Table 1),run:Lestaurtinib_02437_R2,Plate:MR007): 74.6 nM | potency estimated from few doses ([2]; compound concentrations:100 nM and 1000 nM (sheet 'Lestaurtinib' of Supplementary Table 1),run:Lestaurtinib_02437_R3,Plate:MR007): 3.14 nM | potency estimated from few doses ([2]; compound concentrations:100 nM and 1000 nM (sheet 'Lestaurtinib' of Supplementary Table 1),run:Lestaurtinib_02438_R1,Plate:MR008): 45.4 nM | potency estimated from few doses ([2]; compound concentrations:100 nM and 1000 nM (sheet 'Lestaurtinib' of Supplementary Table 1),run:Lestaurtinib_02438_R2,Plate:MR008): 51 nM | potency estimated from few doses ([2]; compound concentrations:100 nM and 1000 nM (sheet 'Lestaurtinib' of Supplementary Table 1),run:Lestaurtinib_02438_R3,Plate:MR008): 31.7 nM | potency estimated from few doses ([2]; compound concentrations:100 nM and 1000 nM (sheet 'Lestaurtinib' of Supplementary Table 1),run:Lestaurtinib_02443_R2,Plate:MR009): 43.2 nM | potency estimated from few doses ([2]; compound concentrations:100 nM and 1000 nM (sheet 'Lestaurtinib' of Supplementary Table 1),run:Lestaurtinib_02473_R3,Plate:MR010): 38.9 nM | potency estimated from few doses ([2]; compound concentrations:100 nM and 1000 nM (sheet 'Lestaurtinib' of Supplementary Table 1),run:Lestaurtinib_02482_R2,Plate:MR011): 50.4 nM | potency estimated from few doses ([2]; compound concentrations:100 nM and 1000 nM (sheet 'Lestaurtinib' of Supplementary Table 1),run:Lestaurtinib_02482_R3,Plate:MR011): 42.2 nM | potency estimated from few doses ([2]; compound concentrations:100 nM and 1000 nM (sheet 'Lestaurtinib' of Supplementary Table 1),run:Lestaurtinib_02487_R2,Plate:MR012): 40.1 nM | potency estimated from few doses ([2]; compound concentrations:100 nM and 1000 nM (sheet 'Lestaurtinib' of Supplementary Table 1),run:Lestaurtinib_02487_R3,Plate:MR012): 67.4 nM | potency estimated from few doses ([2]; compound concentrations:100 nM and 1000 nM (sheet 'Lestaurtinib' of Supplementary Table 1),run:Lestaurtinib_02496_R1,Plate:MR013): 47.4 nM | potency estimated from few doses [2, 3]: 58.1 nM | potency estimated from few doses [2, 4]: 50.5 nM | potency estimated from few doses ([2]; compound concentrations:100 nM and 1000 nM (sheet 'Lestaurtinib' of Supplementary Table 1),run:Lestaurtinib_02566_R1,Plate:MR014): 67.2 nM | potency estimated from few doses ([2]; compound concentrations:100 nM and 1000 nM (sheet 'Lestaurtinib' of Supplementary Table 1),run:Lestaurtinib_02566_R2,Plate:MR014): 39.4 nM | potency estimated from few doses ([2]; compound concentrations:100 nM and 1000 nM (sheet 'Lestaurtinib' of Supplementary Table 1),run:Lestaurtinib_02566_R3,Plate:MR014): 46.5 nM | potency estimated from few doses [2, 5]: 38.1 nM | potency estimated from few doses [2, 6]: 52 nM | potency estimated from few doses [2, 7]: 82.5 nM | potency estimated from few doses [2, 8]: 35.8 nM | potency estimated from few doses [2, 9]: 50.7 nM | potency estimated from few doses [2, 10]: 33 nM | potency estimated from few doses [2, 11]: 54.7 nM | potency estimated from few doses ([2]; compound concentrations:100 nM and 1000 nM (sheet 'Lestaurtinib' of Supplementary Table 1),run:Lestaurtinib_02601_R3,Plate:MR018): 50.7 nM | potency estimated from few doses ([2]; compound concentrations:100 nM and 1000 nM (sheet 'Lestaurtinib' of Supplementary Table 1),run:Lestaurtinib_02606_R1,Plate:MR019): 41.7 nM | potency estimated from few doses [2, 12]: 52.8 nM | potency estimated from few doses [2, 13]: 37.9 nM | potency estimated from few doses ([2]; compound concentrations:100 nM and 1000 nM (sheet 'Lestaurtinib' of Supplementary Table 1),run:Lestaurtinib_02724_R1,Plate:MR021): 39.4 nM | potency estimated from few doses [2, 14]: 50.8 nM | potency estimated from few doses [2, 15]: 44.7 nM

Reference: article PMC11062922 (Nature Chemical Biology, 2023)
